# Measured values published in PubChem BioAssay.
# Activity calls are given as the source filed them. Unless noted, the rule behind the calls is not given here.
# How the values were obtained:
# [1] = tested on: XIP peptide (Xip251-270) binding; assay: XIP fragment 251-270 binding compounds – biochemical, small-molecule microarray, fluorescence 635/667 nm, 0.1 µg/mL protein, primary screen (AID 1182); details: fluorescent protein binding, 635 nm, higher = more signal, called active from +8 up or from −8 down
# XIP peptide (Xip251-270) = assay: compounds binding XIP fragment 251-270 – biochemical, small-molecule microarray, fluorescence 635/667 nm, 0.5 µg/mL protein, primary screen (AID 1183); details: fluorescence 635 nm, higher = more signal
# [2] = blood-stage malaria parasite viability loss – strain 3D7, DAPI fluorescence, 100 nL, primary screen (AID 1184);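 note: parasites grown inside human red blood cells in medium with human serum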; details: P. falciparum 3D7 growth, 3 d, higher = more signal
# [3] = biological target: Homeobox protein Hox-A13 (Mus musculus) (UniProt Q62424); assay: disruptors of Hoxa13 oligonucleotide interaction – biochemical, fluorescence polarization, labeled oligonucleotide, primary screen (AID 1185); details: Hoxa13:DNA binding, 15 min, higher = more signal, called active from +8 up or from −8 down
# [4] = blockers of DNA damage checkpoint Chk1 activation – imaging, HeLa, hydroxyurea, phospho-Chk1 antibody, percent positive cells, primary screen (AID 1186); details: hydroxyurea-induced phospho-Chk1 immunofluorescence imaging, higher = more signal
# [5] = blockers of DNA damage checkpoint Chk1 activation – imaging, HeLa, hydroxyurea, phospho-Chk1 nuclear intensity, primary screen (AID 1187); details: hydroxyurea-induced phospho-Chk1 immunofluorescence imaging, higher = more signal
# Chain of Homeobox protein Hox-A13 (Mus musculus) (Q62424 whole entry, looked up): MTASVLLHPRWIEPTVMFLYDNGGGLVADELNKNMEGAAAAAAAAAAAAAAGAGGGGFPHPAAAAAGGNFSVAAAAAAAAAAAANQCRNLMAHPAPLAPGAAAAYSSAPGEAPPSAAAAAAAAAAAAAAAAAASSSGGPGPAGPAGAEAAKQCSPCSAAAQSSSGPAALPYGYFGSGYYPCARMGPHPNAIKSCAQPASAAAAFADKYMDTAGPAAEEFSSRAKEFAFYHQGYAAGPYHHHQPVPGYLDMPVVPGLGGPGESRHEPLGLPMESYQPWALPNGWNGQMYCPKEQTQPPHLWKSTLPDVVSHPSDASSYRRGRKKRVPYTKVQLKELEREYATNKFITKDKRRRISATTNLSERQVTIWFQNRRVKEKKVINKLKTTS
Structure (SMILES),composite z-score [1],composite z-score (XIP peptide (Xip251-270)),z-score [2],z-score [3],z-score [4],z-score [5]
NC(=O)NCC#Cc1ccc2c(c1)[C@]1(C(=O)N2)[C@H](C(=O)O)[C@H]2C(=O)O[C@H](c3ccccc3)[C@H](c3ccccc3)N2[C@@H]1c1ccc(OCCO)cc1,-0.316 (inactive),0.419,-0.46,-6.34 (inactive),0.242 (inactive),0.615 (inactive)
CN1C(=O)C2C=CC(C(O)c3cccc(O)c3)N(Nc3ccccc3)C2C1=O (centres undefined),-0.252 (inactive),-0.0631,0.655,-0.751 (inactive),0.0011 (inactive),0.118 (inactive)
COc1ccc([Si](C)(C)[C@@H]2[C@@H](CC(=O)N3Cc4ccccc4C[C@H]3CO)O[C@]3(C(=O)N(Cc4cccc(N5C(=O)c6cccc7cccc5c67)c4)c4ccccc43)[C@H]2C)cc1,1.26 (inactive),0.574,-2.59,-1.47 (inactive),0.115 (inactive),-0.0849 (inactive)
COC(=O)[C@@]1(Cc2ccc(F)cc2)[C@H]2c3cc(C(=O)N4CCCC4)n(CCN4CNCC4=O)c3C[C@H]2CN1C(=O)c1ccccc1,0.207 (inactive),0.632,-1.65,-5.84 (inactive),0.191 (inactive),0.44 (inactive)
C=C(COC)/C(=C/C[C@H](OC(C)=O)c1ccc(OCCO)cc1)c1cc(C(=O)OC)ccc1OC,0.192 (inactive),0.731,-2.95,-4.11 (inactive),-0.285 (inactive),0.98 (inactive)
CC(C)N1CC=CC23O[C@@H]4C=CCOC(=O)[C@@H]4[C@H]2C(=O)N(CCCO)[C@@H]3C1=O (some centres undefined),0.816 (inactive),0.749,-1.91,-3.62 (inactive),0.762 (inactive),0.0478 (inactive)
O=C1O[C@H](c2ccccc2)[C@H](c2ccccc2)N2[C@H]1[C@@H](C(=O)NC[C@H](O)c1ccccc1)[C@]1(C(=O)Nc3ccc(C#CCCO)cc31)[C@H]2c1ccc(OCCO)cc1,1.14 (inactive),0.829,-0.685,-3.46 (inactive),-0.434 (inactive),-0.821 (inactive)
O=C1OCCC/C=C\[C@H]2OC34C=CCN(CCN5CCOCC5)C(=O)[C@H]3N(CCCCCCO)C(=O)[C@@H]4C12 (some centres undefined),3.43 (inactive),0.299,-0.282,-6.22 (inactive),-0.039 (inactive),0.587 (inactive)
C=CCOC(=O)[C@H]1[C@@H]2C(=O)O[C@@H](c3ccccc3)[C@@H](c3ccccc3)N2[C@@H](c2ccc(OCCOC(=O)[C@H]3C[C@H]4C(=O)N[C@@H](CCCCNC(C)=O)C(=O)N4[C@H]3c3ccc(O)cc3)cc2)[C@]12C(=O)Nc1ccccc12,2.69 (inactive),0.685,-1.72,-1.06 (inactive),0.203 (inactive),0.261 (inactive)
COC(=O)[C@@]1(Cc2ccccc2)[C@@H]2C(=CC(=O)[C@H]2CC(=O)C(=O)N(C)C)CN1C(=O)c1ccccc1,0.0477 (inactive),0.345,-0.99,-3.77 (inactive),0.0041 (inactive),0.253 (inactive)
COC(=O)[C@@]1(Cc2ccc(OC)cc2)[C@H]2c3cc(C(=O)N4CCCC4)n(Cc4c(-c5ccccc5)noc4C)c3C[C@H]2CN1C(=O)c1ccccc1,2.97 (inactive),0.473,-1.3,-3.25 (inactive),-0.279 (inactive),-0.313 (inactive)
CC(C)N1C(=O)c2ccccc2[C@@H](C(=O)NC2CC2)[C@@H]1c1ccc(CO)cc1,0.11 (inactive),0.461,0.314,-2.99 (inactive),-0.0392 (inactive),-0.0337 (inactive)
NCCCCCCNC(=O)[C@@H]1C[C@@H]2C(=O)N[C@@H](CCCCN)C(=O)N2[C@@H]1c1cccc(OCCO)c1,1.7 (inactive),0.832,0.139,-3.22 (inactive),-0.545 (inactive),-0.269 (inactive)
C[N+](C)(C)CCCCCCNC(=O)[C@H]1C[C@H]2C(=O)NCC(=O)N2[C@H]1c1ccc(O)cc1,0.537 (inactive),0.815,0.089,-2.39 (inactive),-0.458 (inactive),-0.132 (inactive)
CCCC[C@@H](O)C1=C(COc2ccccc2)C[C@H]2C(=O)N(C)C(=O)[C@H]2[C@H]1CO,-0.35 (inactive),-0.442,-0.764,-3.48 (inactive),-1.66 (inactive),-1.41 (inactive)
[N-]=[N+]=Nc1ccccc1[C@H]1OC(c2ccc(OCCCO)cc2)=N[C@@]1(Cc1ccccc1)C(=O)N1CCCCC1,0.391 (inactive),0.664,-1.95,-2.71 (inactive),-0.549 (inactive),-0.463 (inactive)
CO[C@]12C=C(Br)[C@@H](C[C@@H]1c1cccc(C)c1)[C@@]1(CO1)C2=O,0.177 (inactive),0.179,0.267,-1.7 (inactive),-0.545 (inactive),-0.28 (inactive)

Structure (SMILES),composite z-score [1],composite z-score (XIP peptide (Xip251-270)),z-score [2],z-score [3],z-score [4],z-score [5]
CN(C)C(=O)C1N=C(c2ccc(OCCCO)cc2)N(c2ccccc2)O1 (centres undefined),0.94 (inactive),0.62,0.639,-1.46 (inactive),-0.823 (inactive),-0.846 (inactive)
CO[C@H]1O[C@H](CO)[C@@H](OC(=O)Nc2ccc3c(c2)OCO3)[C@H](OC(=O)c2cc3ccccc3[nH]2)[C@H]1OC(=O)c1cc2ccccc2[nH]1,0.472 (inactive),0.374,-0.603,-4.88 (inactive),-0.308 (inactive),-0.227 (inactive)
C=CCN1C(=O)[C@@]2(O[C@@H](CCn3cc([C@H](O)c4ccccc4)nn3)[C@H]([Si](C)(C)c3ccc(OC)cc3)[C@H]2C)c2cc(N3CCC3=O)ccc21,-0.0195 (inactive),-0.114,-2.1,-5.38 (inactive),-0.108 (inactive),0.582 (inactive)
CCCC[C@@H]1C[C@H]1[C@@H](NC(=O)c1ccccc1)c1ccc(C(F)(F)F)cc1,2.28 (inactive),-1.51,0.011,0.0892 (inactive),-0.27 (inactive),-0.226 (inactive)
O=C1N(Cc2ccccc2)c2ccccc2[C@@H]2OC(c3ccc(OCCCO)cc3)=N[C@]12Cc1ccccc1,0.0973 (inactive),0.862,-2.45,-2.22 (inactive),-0.389 (inactive),-0.321 (inactive)
Cc1ccccc1C(O)C1C=CC2C(=O)N(C)C(=O)C2N1N(c1ccccc1)c1ccccc1 (centres undefined),-0.0728 (inactive),0.649,0.548,-1.17 (inactive),-0.274 (inactive),-0.168 (inactive)
C=C(/C(=C/C[C@@H](OC(C)=O)c1cccc(OCCO)c1)c1cc(C(=O)OC)ccc1OC)C(C)C,-0.139 (inactive),0.567,-3.06,-5.59 (inactive),-0.541 (inactive),-0.42 (inactive)
COc1ccc([Si](C)(C)[C@@H]2[C@@H](CC(=O)N(CCO)Cc3ccccc3)O[C@]3(C(=O)N(Cc4cccc(N5C(=O)c6cccc7cccc5c67)c4)c4ccccc43)[C@H]2C)cc1,-0.338 (inactive),0.604,-2.52,-0.625 (inactive),-0.512 (inactive),0.0885 (inactive)
COCCOC(=O)N1C(=O)[C@@]2(c3cc(C#CCCO)ccc31)[C@H](C(=O)Nc1nc3ccccc3s1)[C@H]1C(=O)O[C@H](c3ccccc3)[C@H](c3ccccc3)N1[C@@H]2c1ccccc1OCCO,0.0261 (inactive),0.73,-1.68,2.62 (inactive),0.225 (inactive),0.416 (inactive)
COC(=O)Cn1c(C(=O)N(C)C)cc2c1C[C@H]1CN(C(=O)c3ccccc3)[C@@](Cc3ccc(F)cc3)(C(=O)OC)[C@@H]21,1.69 (inactive),-0.196,-0.0793,-4.28 (inactive),0.927 (inactive),1.08 (inactive)
O=C1NC(=O)C2C1C=CC(C(O)c1cccc3ccccc13)N2Nc1ccc(Cl)cc1Cl (centres undefined),1.46 (inactive),0.497,-0.0879,-4.57 (inactive),0.461 (inactive),0.3 (inactive)
CN(C)CCCNC(=O)[C@@H]1c2ccccc2C(=O)N(Cc2ccccc2Cl)[C@H]1c1ccc(CO)cc1,0.596 (inactive),0.285,-0.424,-2.58 (inactive),0.0357 (inactive),0.0322 (inactive)
O=C1OCC=C[C@H]2OC34C=CCN(Cn5nnc6ccccc65)C(=O)[C@H]3N(CCCO)C(=O)[C@@H]4[C@@H]12 (some centres undefined),0.206 (inactive),0.155,-1.88,-1.9 (inactive),-0.242 (inactive),-0.228 (inactive)
CN1C(=O)C2C=CC(C(O)COCc3ccccc3)N(N(c3ccccc3)c3ccccc3)C2C1=O (centres undefined),0.441 (inactive),0.74,-0.144,-0.885 (inactive),-0.0138 (inactive),-0.35 (inactive)
[N-]=[N+]=NCc1ccccc1C[C@]1(C(N)=O)N=C(c2ccc(OCCCO)cc2)O[C@H]1c1ccccc1,0.594 (inactive),0.692,-1.42,-6.49 (inactive),0.0449 (inactive),0.43 (inactive)
COCCOC(=O)N1C(=O)[C@@]2(c3cc(C#Cc4ccc(OC)cc4)ccc31)[C@H](c1ccc(O)cc1)N1[C@H](c3ccccc3)[C@H](c3ccccc3)OC(=O)[C@H]1[C@@H]2C(=O)N1CCCCCCC1,0.711 (inactive),0.436,-1.55,1.36 (inactive),-0.0871 (inactive),-0.171 (inactive)
CCOC(=O)C1=CC[C@@H](c2cccc(Cl)c2)N(S(=O)(=O)c2ccc(C)cc2)C1,1.46 (inactive),0.662,-0.639,-1.21 (inactive),-0.566 (inactive),-0.272 (inactive)
